Screens: PubChem BioAssay, National Center for Advancing Translational Sciences (NCATS)
BAZ2B block = BAZ2B (human) inhibition; Q9UIF8; AlphaScreen BAZ2B-H3K14Ac peptide displacement; Potency, µM (highest dose often 114 µM), inactives show at the highest dose activity change, negative = inhibition, actives largely listed as inhibitors; hit rate 4.4% among 360,000; note: % is set by controls: 0 for no effect and ±100 for the full control effect; nearly all actives have a fitted effect of over 60% in size
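BAZ2B (50 nM) with biotin-H3(5-23)K14Ac peptide (50 nM) in PBS pH 7.4, 0.01% Tween-20, preformed 30 min, then compound 30 min at room temperature; top concentration 110uM. AlphaScreen streptavidin donor/nickel chelate acceptor beads (10 ug/mL final), 20 min dark, signal read.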
JMJD2A Tudor = JMJD2A Tudor domain (human) inhibition. AlphaScreen JMJD2A-Tudor / H3K4me3 peptide binding. AID 504339. O75164. hit rate 4.4% among 390,000. Potency, µM (highest dose often 114 µM), for inactives: at the top dose activity change, negative = inhibition, most hits filed as inhibitors; note: % is set by controls: 0 for no effect and ±100 for the full control effect; nearly all actives have a fitted effect of over 50% in size
L3MBTL1 inh = inhibitors of human L3MBTL1 | Q9Y468 | AlphaScreen L3MBTL1–H3K9me1 peptide binding | Potency, µM (top dose mostly 57.1 µM), for the others: top-dose activity, negative = inhibition, hits mostly inhibitors | hit rate 0.66% among 230,000 | AID 485360; note: % is set by controls: 0 for no effect and ±100 for the full control effect; nearly all actives have a fitted effect of over 60% in size
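L3MBTL1 (50 nM) pre-complexed 30 min with biotinylated H3(1-15)K9me1 peptide (75 nM), then compounds added for 30 min at room temperature; AlphaScreen streptavidin donor/nickel chelate acceptor beads (10 ug/mL final) read after 30 min dark incubation.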
PLK1 PBD inh = PLK1 (human) polo-box domain binding inhibition. Plk1 PBD binding of FITC phosphopeptide, fluorescence polarization. Potency, µM, for inactives: max response, negative = inhibition, actives largely listed as inhibitors. hit rate 2.8% among 360,000. P53350; note: series mostly up to about 57 µM; % is set by controls: 0 for no effect and ±100 for the full control effect; nearly all actives have a fitted effect of over 65% in size
VDR inh = vitamin D3 receptor (human) inhibition | hit rate 0.93% among 400,000 | VDR-SRC2-3 peptide fluorescence polarization, 2 h | Potency, µM, for inactives: max response, negative = inhibition, usual class: inhibitors; note: % is set by controls: 0 for no effect and ±100 for the full control effect
Target sequence (P11473 whole entry, looked up): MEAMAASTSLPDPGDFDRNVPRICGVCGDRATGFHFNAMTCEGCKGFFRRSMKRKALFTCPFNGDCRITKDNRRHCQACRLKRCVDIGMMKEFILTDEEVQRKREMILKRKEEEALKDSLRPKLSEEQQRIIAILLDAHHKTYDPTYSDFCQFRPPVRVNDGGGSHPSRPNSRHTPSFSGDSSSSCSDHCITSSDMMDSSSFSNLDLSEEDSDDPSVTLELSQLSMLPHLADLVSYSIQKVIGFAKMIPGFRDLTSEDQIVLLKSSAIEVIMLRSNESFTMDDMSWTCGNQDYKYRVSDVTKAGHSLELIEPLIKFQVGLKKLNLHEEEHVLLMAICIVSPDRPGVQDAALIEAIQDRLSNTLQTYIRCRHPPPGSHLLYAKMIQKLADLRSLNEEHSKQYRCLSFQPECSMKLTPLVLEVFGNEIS
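Two reagent solutions held at 4 deg C in the dark were dispensed, compounds pinned at 23 nl, and the mixture incubated 2 h at room temperature. Read-out: fluorescence polarization of VDR–SRC2-3 peptide binding.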
HP1b chromo inh = HP1-beta chromodomain-methylated histone interaction inhibition; P83916; AlphaScreen HP1-beta / biotin-H3K9me3 peptide binding; Potency, µM (titrated, usually from 114 µM), without a hit: top-dose activity change, negative = inhibition, hits mostly inhibitors; hit rate 0.56% among 390,000; note: nearly all actives have a fitted effect of over 70% in size
Target sequence (P83916 whole entry, looked up): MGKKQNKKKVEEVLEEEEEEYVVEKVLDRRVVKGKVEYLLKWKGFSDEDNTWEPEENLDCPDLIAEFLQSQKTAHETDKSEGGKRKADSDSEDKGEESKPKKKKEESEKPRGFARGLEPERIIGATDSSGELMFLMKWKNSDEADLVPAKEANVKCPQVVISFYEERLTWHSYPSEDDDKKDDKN
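Compound inhibition of the preformed complex between 50 nM HP1-beta and 50 nM biotinylated H3K9me3 peptide was read by AlphaScreen. Buffer was PBS pH 7.4 with 0.01% Tween-20. Incubations ran 30 min at room temperature, with 10 ug/mL donor/acceptor beads.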
Numbers without * were called inactive; ? = inconclusive; . = not tested or not shown; [ ] = remark or other dose. Compounds with a hit are over-represented: about 6.9% of the library has one in this group of screens. Calls come from the whole dose curve; as a rule, active = well fitted curve in the direction sought with a large enough effect; inconclusive = small, poorly fitted or top-dose-only effect, or another doubt; inactive = no such curve, though single readings can be large; an effect the other way counts as inactive or inconclusive. Potency is the fitted concentration of half-maximal effect.

SMILES	BAZ2B block	JMJD2A Tudor	L3MBTL1 inh	PLK1 PBD inh	VDR inh	HP1b chromo inh
COc1ccccc1NC(=O)C[n+]1ccccc1C	-12%	-3%	-3%	-6%	-1%	3%
Cc1cc2ncc(S(C)(=O)=O)c(N)n2n1	-7%	13µM*	6%	-1%	-4%	4%
CC(C)OCCCNC(=O)c1cn(C)c2ccc(S(=O)(=O)N3CCCCCC3)cc2c1=O	.	-6%	.	.	2%	59%
CN(C)NC(=S)Nc1cccc(C(F)(F)F)c1	0%	7%	7%	2%	-1%	28%
C#CCOCCOCCOCCNc1nc(N2CCN(C(=O)CCCCCCCCCCNC(=O)[C@H](CCCCN)n3cc(CCO)nn3)CC2)nc(N2CCN(C(=O)CCCCCCCCCCNC(=O)[C@@H]([C@H](C)O)n3cc(C)nn3)CC2)n1	50µM*	79µM*	-96%	-9%	-10%	-23%
Cc1ccc2c(c1)-c1cc(C)ccc1C2=O	.	87%	.	2%	5%	122%
COc1ccc(CNC(=O)c2ccc3c(c2)NC(=O)C(C)S3)cc1 (stereo not drawn)	-21%	-25%	-9%	13µM*	?	-15%
O=C(N/N=C/c1ccc(N2CCOCC2)s1)c1ccccc1Cl	-34%	?	-17%	24µM*	?	-22%
CC1=NN(c2ccccc2)C(=O)/C1=C\c1cc(C)n(-c2ccccc2)c1C	?	-27%	0%	4%	7%	?
CCNC(=S)N1CCN(Cc2ccc3c(c2)OCO3)CC1	-5%	4%	8%	1%	10%	45%
CCOC(=O)c1ccc(CN(Cc2ccccc2C)S(=O)(=O)c2ccc(C(C)(C)C)cc2)cc1	13%	2%	.	.	-1%	24%
O=C(OCc1cn([C@@H]2C[C@H](c3ccc(Cl)cc3)N(C(=O)C3CCCCC3)C[C@H]2O)nn1)c1ccccc1	.	.	.	-1%	.	.
O=C(Nc1nnc(C2=COCCO2)o1)c1ccc(S(=O)(=O)N2CCOCC2)cc1	.	79µM*	.	-2%	0%	23%
CC[C@]1(c2ccccc2)C(=O)N(C(=O)OC)N1C(=O)OC	1%	-19%	17%	11µM*	?	38%
CNc1nc2c(N)ncnc2n1[C@@H]1O[C@@H]2COP(=O)(O)O[C@H]2[C@H]1O	.	.	.	.	0%	.
O=C(Cc1ccc(F)cc1)N1CCC(N2CCC(C(=O)N3CCOCC3)CC2)CC1	-14%	-12%	0%	-6%	19%	39%
CCOC(=O)N1CCN(C(=O)CCCn2c(=S)[nH]c3ccsc3c2=O)CC1	?	22µM*	.	-20%	12%	19%
CCOc1ccccc1CNC(=O)c1cc2n(n1)CCCN(Cc1ccc(C)cc1)C2=O	-11%	-25%	.	.	3%	13%
CCCCNC(=O)O[C@@H]1C[C@H]2CCCC(=O)N3CC[C@@H](C1)[C@@H]23	-30%	-5%	0%	3%	-5%	39%
O=c1[nH]c(C2CCN(S(=O)(=O)c3ccccc3)CC2)nc2c1nnn2Cc1c(F)cccc1Cl	-20%	-10%	.	3%	0%	25%
O=C(CN1CCOCC1)Nc1ccc2c(c1)OCO2	.	-11%	2%	11µM*	-14%	10%
CCOc1ccc(NC(=O)COc2ccccc2)c([N+](=O)[O-])c1	?	?	-16%	24µM*	?	?
CC1CC(CCN)(c2ccccc2)C(C)CN1C (stereo not drawn)	-2%	6%	8%	0%	15%	36%
O=C(CN1CCCC1)NC(c1ccccc1)c1ccccc1	0%[0.457 µM]	1.4µM*	4µM*	-4%	-2%	?
CC1(C)CC(=O)C=C(c2ccc(-c3ccccc3)cc2)C1	8%	-7%	-1%	2%	-11%	50%
SMILES	BAZ2B block	JMJD2A Tudor	L3MBTL1 inh	PLK1 PBD inh	VDR inh	HP1b chromo inh
CCc1ccc(N2C(=O)CS(=O)(=O)C23C(=O)N(Cc2ccccc2)c2ccccc23)cc1 (stereo not drawn)	-2%[57.1 µM]	-29%	.	.	-3%	-15%
COc1cc2c(=O)c(C(=O)c3ccc(F)cc3)cn(Cc3cccc(F)c3)c2cc1OC	-24%	-15%	.	.	-8%	23%
CC1(C)CC(=O)C2=C(C1)NCN(Cc1ccc3c(c1)OCO3)C2	-11%	-11%[11.4 µM]	4%	27µM*	-8%	-2%
CC(C)N(Cc1cnn(C)c1)C(=O)c1ccc(OC2CCN(Cc3ccccn3)CC2)cc1	89µM*	-36%	.	1%	-6%	28%
Cc1ccc(OCC(=O)Sc2ccc(C)cc2)cc1	158%	190%	.	6µM*	45µM*	308%
CCC(C)NC(=O)c1ccc(CS(=O)(=O)c2ccc(OC)cc2)o1 (stereo not drawn)	-3%	1%	.	-8%	13%	46%
CC1/C=C/C=C/C=C/C=C/C=C/C=C/C=C/C(OC2OC(C)C(O)C(N)C2O)CC2O[C@@](O)(CC(O)CC(O)C(O)CCC(O)CC(O)CC(=O)OC(C)[C@H](C)C1O)CC(O)C2C(=O)O (stereo partly drawn)	.	.	.	.	50µM*	.
CC(C)(C)NC(=O)C(=O)NNC(=O)c1cccc(F)c1	?	10µM*	.	-14%	-1%	2%
CCN(CC(=O)Nc1ccc2c(c1)OCCO2)CC(=O)Nc1ccccc1C(F)(F)F	.	5µM*	-7%	0%	-24%	28µM*
CCSc1n[nH]c(=S)s1	?	20µM*	.	-9%	0%	?
CCCCc1c(O)n(-c2ccccc2)[nH]c1=O	.	.	.	.	-3%	.
COc1cc(-c2nnc(SCC(=O)Nc3cccc(C#N)c3)o2)cc(OC)c1OC	-2%	-11%	.	.	9%	35%
CCCCc1ccc(-n2nc3cc(C)c(NC(=O)c4ccc(C#N)cc4F)cc3n2)cc1	-18%	1%	.	.	-11%	30%
CC(=O)N1CCN(C(=O)CC2OC(=O)c3ccccc32)CC1 (stereo not drawn)	?	-26%	-7%	27µM*	?	-13%
CCOC(=O)C1=C(C)N=c2sc(=C(C)C)c(=O)n2C1c1ccc(N(C)C)cc1 (stereo not drawn)	.	89µM*	.	-5%	6%	-9%
CCN(CC(=O)NCc1ccc(Cl)cc1)C(=O)COc1ccc(Cl)cc1Br	?	-2%	-3%	-9%	-2%	33%
COc1ccccc1/C=N/NC(=O)c1cccc2ccccc12	-5%	?	5%	15µM*	79µM*	-12%
COC(=O)CN1C(=O)CSc2ccc(S(=O)(=O)Nc3cccc(Cl)c3C)cc21	-9%	-9%	.	.	9%	37%
Cn1c(-c2ccccc2)cnc1SCC(=O)N1CCCc2ccccc21	45µM*	?	-7%	-2%	-5%	?
COc1ccc(NS(=O)CCCc2ccccc2)cc1 (stereo not drawn)	.	.	.	-9%	.	.
CCOC(=O)c1cc(S(=O)(=O)Nc2ccc(OC(F)(F)F)cc2)[nH]n1	50µM*	?	.	.	6%	2%[57 µM]
Cc1cc2c(NC(=O)CC(C)(C)CC(=O)O)cccc2nn1	50µM*	-19%	.	-11%	-13%	24%
